Assay [1] is described as follows: ATG_RORE_CIS: Attagene CIS-FACTORIAL HepG2 Assay for human RAR-related Orphan Receptor Element (RORE) (AID 2282959). The settings on record: HepG2 Attagene cis-factorial RORE reporter, mRNA; actives raise or lower the signal. The method, boiled down:
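Measured here: transcript induction of a cis-regulated reporter in HepG2 cells transiently transfected via FuGene 6. After 24 h, RNA was processed by RT-PCR and fluorescent capillary electrophoresis; DMSO defined baseline activity.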

The nature of assay [2]: ATG_Sox_CIS: Attagene CIS-FACTORIAL HepG2 Assay for human SRY-box transcription factor (SOX) (AID 2282960). The settings on record: HepG2 Attagene cis-factorial SOX reporter, mRNA; actives raise or lower the signal. The method, boiled down:
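Using transiently transfected HepG2 cells, reporter transcription driven by cis elements was assessed 24 h after dosing. Signal was fluorescence of capillary-separated RT-PCR products, with DMSO defining baseline activity.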

The target of assay [3] is Transcription factor Sp1 (Homo sapiens) (UniProt P08047). The assay is described as follows: ATG_Sp1_CIS: Attagene CIS-FACTORIAL HepG2 Assay for human Specificity Protein 1 (Sp1) (AID 2282961). Conditions: HepG2 Sp1 cis-reporter transcription, actives raise or lower the signal. In outline:
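After transient transfection of HepG2 cells with cis-promoter reporter units and 24 h chemical treatment, reporter transcripts were quantified by RT-PCR and capillary electrophoresis fluorescence. Gain- and loss-of-signal fitted against DMSO.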

A short description of assay [4]: ATG_SREBP_CIS: Attagene CIS-FACTORIAL HepG2 Assay for human Sterol Regulatory Element Binding (SREBP) (AID 2282962). The settings on record: HepG2 Attagene cis-factorial SREBP reporter, mRNA; actives raise or lower the signal. The method, boiled down:
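Twenty-four hours after chemical dosing of transfected HepG2 cultures, reporter RNA was converted to cDNA, amplified, end-labelled with 6-FAM and resolved by capillary electrophoresis. Responses were fitted relative to DMSO.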

The target in assay [5] is Signal transducer and activator of transcription 3 (Homo sapiens) (UniProt P40763). Kind of assay: ATG_STAT3_CIS: Attagene CIS-FACTORIAL HepG2 Assay for human Signal Transducer and Activator of Transcription 3 (STAT3) (AID 2282963). Conditions: HepG2, Attagene cis-factorial STAT3 reporter transcription; actives raise or lower the signal. The method, boiled down:
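Endogenous STAT3-responsive cis-element activity was read in transiently transfected HepG2 cells after 24 h treatment. Reporter transcripts were quantified via RT-PCR and capillary electrophoresis, with DMSO as negative control and bidirectional curve fitting.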

Assay [6] in a line: ATG_TA_CIS: Attagene CIS-FACTORIAL HepG2 Assay for human TA Basal Promoter (AID 2282964). The settings on record: HepG2 Attagene CIS-factorial TA basal promoter reporter; actives raise or lower the signal. The method, boiled down:
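Multiplexed mRNA reporter assay, HepG2, 24 h. Reporter cDNA amplified, 6-FAM primer-extended, HpaI-cut, CE-sized; DMSO = negative control and baseline.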

Assay [7] can be described thus: ATG_TCF_b_cat_CIS: Attagene CIS-FACTORIAL HepG2 Assay for human T-Cell-Factor with beta-catenin (TCF/b-cat) (AID 2282965). The settings on record: HepG2 TCF/beta-catenin cis-reporter transcription, actives raise or lower the signal. The method, boiled down:
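Endogenous TCF/LEF activity read as reporter transcript level via RT-PCR and capillary electrophoresis fluorescence in transfected HepG2, 24 h exposure; gain or loss of signal fitted against DMSO controls.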

The nature of assay [8]: ATG_TAL_CIS: Attagene CIS-FACTORIAL HepG2 Assay for human TAL Basal Promoter (AID 2282966).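 Also: background control endpoint measuring basal TAL promoter reporter mRNA not a specific factor.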 The settings on record: HepG2 Attagene cis-factorial TAL promoter reporter; actives raise or lower the signal. The method, boiled down:
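HepG2 cells transiently transfected with multiplexed cis-promoter reporter units, dosed 24 h. Reporter mRNA quantified by RT-PCR, 6-FAM labelling, HpaI digestion and capillary electrophoresis; TAL basal promoter serves as background control, fitted bidirectionally versus DMSO.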

Assay [9] in a line: ATG_TGFb_CIS: Attagene CIS-FACTORIAL HepG2 Assay for human Transforming Growth Factor (TGF) (AID 2282967). The settings on record: HepG2 Attagene CIS TGFb reporter, mRNA transcription; actives raise or lower the signal. The method, boiled down:
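Transcript-level reporter readout: HepG2 transfectants, 24 h exposure, RNA to cDNA, reporter-specific PCR, fluorescent primer extension, capillary sizing against ROX standards. Gain- or loss-of-signal relative to DMSO.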

Assay [10] can be described thus: ATG_VDRE_CIS: Attagene CIS-FACTORIAL HepG2 Assay for human Vitamin D Receptor Element (VDRE) (AID 2282968). The settings on record: HepG2 VDRE cis-reporter transcription, actives raise or lower the signal. In outline:
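Reporter mRNA induction, quantified by capillary electrophoresis of fluorescently labelled RT-PCR products, was read 24 h after dosing HepG2 cells carrying transiently transfected cis-regulated reporter units; gain or loss relative to DMSO.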

Assay [11] deals with X-box-binding protein 1 (Homo sapiens) (UniProt P17861). Kind of assay: ATG_Xbp1_CIS: Attagene CIS-FACTORIAL HepG2 Assay for human X-box Binding Protein 1 (XBP1) (AID 2282972). Conditions: HepG2 XBP1 cis-element reporter, Attagene multiplex; actives raise or lower the signal. In outline: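 After a 24-hour chemical exposure of HepG2 cells carrying cis-regulated reporters, reporter mRNA levels are assessed. Quantification uses RT-PCR, 6-FAM labelling and capillary electrophoresis. Gain- or loss-of-signal is fitted against DMSO.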

The target in assay [12] is Androgen receptor (Homo sapiens) (UniProt P10275). Kind of assay: ATG_AR_TRANS: Attagene TRANS-FACTORIAL HepG2 Assay for human Androgen Receptor (AR) (AID 2282973; active = hit-call score of the fitted dose curve at least 0.9, where 1 is the maximum). The settings on record: HepG2 Attagene TRANS-FACTORIAL AR reporter transcription. In outline:
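HepG2 cells transiently transfected with AR-Gal4 chimera and GAL4-UAS reporter units; chemical exposure 24 h. Reporter mRNA quantified by RT-PCR with fluorescent labelling and capillary electrophoresis; gain-of-signal fitted against DMSO.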

Assay [13] in a line: ATG_M_19_TRANS: Attagene TRANS-FACTORIAL HepG2 Assay for M19 Transcription Factor (Internal Marker) (AID 2282974; active = hit-call score of the fitted dose curve at least 0.9, where 1 is the maximum). The settings on record: HepG2 Attagene TRANS-FACTORIAL M19 internal marker reporter. The method, boiled down:
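Gain-of-signal in reporter mRNA, relative to DMSO, was scored from capillary electrophoresis fluorescence. HepG2 cells carried transiently transfected multiple reporter transcription units and were incubated with test chemicals for 24 h.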

For assay [14], the target named is Bile acid receptor (Homo sapiens) (UniProt Q96RI1). The assay is described as follows: ATG_FXR_TRANS: Attagene TRANS-FACTORIAL HepG2 Assay for Farnesoid X Receptor (FXR) (AID 2282979; active = hit-call score of the fitted dose curve at least 0.9, where 1 is the maximum;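 also: hits raise reporter mRNA above DMSO so AC50 marks FXR activation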). The settings on record: HepG2 Attagene TRANS FXR-GAL4 reporter transcription. In outline:
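HepG2 cells were transiently transfected with GAL4-UAS reporters driven by chimeric NR-Gal4 proteins and dosed for 24 h. Reporter mRNA was quantified by RT-PCR, fluorescent labelling, HpaI digestion and capillary electrophoresis, with gain of signal scored versus DMSO.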

In assay [15] the target is Nuclear receptor subfamily 1 group I member 3 (Homo sapiens) (UniProt Q14994). The assay is described as follows: ATG_CAR_TRANS: Attagene TRANS-FACTORIAL HepG2 Assay for human Constitutive Androstane Receptor (CAR) (AID 2282969; active = hit-call score of the fitted dose curve at least 0.9, where 1 is the maximum;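 also: activators raise reporter mRNA above DMSO so AC50 marks induction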). Conditions: HepG2 Attagene TRANS-FACTORIAL CAR reporter. The method, boiled down:
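Readout is reporter mRNA induction, quantified by fluorescent primer extension and capillary electrophoresis after RT-PCR. Cells were HepG2 transiently carrying chimeric NR-Gal4 constructs with GAL4-UAS reporters, treated for 24 h; activity scored upward from DMSO.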

Assay [16] deals with Estrogen receptor (Homo sapiens) (UniProt P03372). The assay is described as follows: ATG_ERa_TRANS: Attagene TRANS-FACTORIAL HepG2 Assay for human Estrogen Receptor alpha (ERa) (AID 2282970; active = hit-call score of the fitted dose curve at least 0.9, where 1 is the maximum). Conditions: HepG2 Attagene TRANS ERa GAL4 reporter, mRNA. The method, boiled down:
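HepG2 cells transiently transfected with multiplexed GAL4-UAS reporter units read out chimeric NR-Gal4 activity. After 24 h compound exposure, reporter mRNA was quantified by RT-PCR, 6-FAM labeling, HpaI digestion and capillary electrophoresis, relative to DMSO.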

Assay [17] concerns the target Steroid hormone receptor ERR1 (Homo sapiens) (UniProt P11474). The assay is described as follows: ATG_ERRa_TRANS: Attagene TRANS-FACTORIAL HepG2 Assay for human Estrogen-Related Receptor alpha (ERRa) (AID 2282971; active = hit-call score of the fitted dose curve at least 0.9, where 1 is the maximum). The settings on record: HepG2 Attagene TRANS reporter, ERRa transactivation. In outline: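 HepG2 cells transiently transfected with GAL4-UAS reporter units and chimeric NR-Gal4 constructs; after 24 hour compound incubation, reporter mRNA quantified by RT-PCR, fluorescent labelling and capillary electrophoresis, gain of signal versus DMSO.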

Assay [18] in a line: ATG_GAL4_TRANS: Attagene TRANS-FACTORIAL HepG2 Assay for GAL4 (Internal Marker) (AID 2282976; active = hit-call score of the fitted dose curve at least 0.9, where 1 is the maximum). Conditions: HepG2 Attagene TRANS GAL4 internal marker reporter. The method, boiled down:
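Background-control readout: GAL4-UAS reporter transcript in transiently transfected HepG2 cells after 24 h compound exposure. Measured by RT-PCR, 6-FAM primer extension, HpaI digest and capillary electrophoresis; gain-of-signal fit versus DMSO.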

Assay [19] concerns the target Glucocorticoid receptor (Homo sapiens) (UniProt P04150). Kind of assay: ATG_GR_TRANS: Attagene TRANS-FACTORIAL HepG2 Assay for human Glucocorticoid Receptor (GR) (AID 2282978; active = hit-call score of the fitted dose curve at least 0.9, where 1 is the maximum;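 also: activators score as hits since higher reporter transcript over DMSO is fitted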). Conditions: HepG2 Attagene TRANS GR reporter, mRNA transcription. In outline: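 HepG2 transient transfection, multiple reporter units, GAL4-UAS under NR-GAL4 chimera control. 24 h treatment. Reporter mRNA by RT-PCR/CE fluorescence, DMSO as negative control.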

Inconclusive results are not listed. Calls of active or inactive are those of the source. The calls were made as follows, unless noted: active = hit-call score of the fitted dose curve at least 0.9, where 1 is the maximum; inactive = score below 0.9.

Bile acid receptor (Homo sapiens), sequence (Q96RI1 whole entry, looked up, the tested form may be a part): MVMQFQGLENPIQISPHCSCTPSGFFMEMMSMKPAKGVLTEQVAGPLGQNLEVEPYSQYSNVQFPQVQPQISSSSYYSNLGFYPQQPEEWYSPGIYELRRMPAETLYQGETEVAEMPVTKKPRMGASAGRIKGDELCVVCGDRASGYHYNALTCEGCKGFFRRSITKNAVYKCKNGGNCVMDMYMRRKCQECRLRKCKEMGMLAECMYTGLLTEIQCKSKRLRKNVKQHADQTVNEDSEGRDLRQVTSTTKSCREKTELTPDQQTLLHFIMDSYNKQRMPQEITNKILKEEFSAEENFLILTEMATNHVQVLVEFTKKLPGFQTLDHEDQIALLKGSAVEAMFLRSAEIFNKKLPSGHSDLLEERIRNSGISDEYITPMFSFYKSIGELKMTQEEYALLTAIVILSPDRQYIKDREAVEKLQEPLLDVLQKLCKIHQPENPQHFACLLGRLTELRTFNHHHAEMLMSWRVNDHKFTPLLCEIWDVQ
Glucocorticoid receptor (Homo sapiens), sequence (P04150 whole entry, looked up, the tested form may be a part): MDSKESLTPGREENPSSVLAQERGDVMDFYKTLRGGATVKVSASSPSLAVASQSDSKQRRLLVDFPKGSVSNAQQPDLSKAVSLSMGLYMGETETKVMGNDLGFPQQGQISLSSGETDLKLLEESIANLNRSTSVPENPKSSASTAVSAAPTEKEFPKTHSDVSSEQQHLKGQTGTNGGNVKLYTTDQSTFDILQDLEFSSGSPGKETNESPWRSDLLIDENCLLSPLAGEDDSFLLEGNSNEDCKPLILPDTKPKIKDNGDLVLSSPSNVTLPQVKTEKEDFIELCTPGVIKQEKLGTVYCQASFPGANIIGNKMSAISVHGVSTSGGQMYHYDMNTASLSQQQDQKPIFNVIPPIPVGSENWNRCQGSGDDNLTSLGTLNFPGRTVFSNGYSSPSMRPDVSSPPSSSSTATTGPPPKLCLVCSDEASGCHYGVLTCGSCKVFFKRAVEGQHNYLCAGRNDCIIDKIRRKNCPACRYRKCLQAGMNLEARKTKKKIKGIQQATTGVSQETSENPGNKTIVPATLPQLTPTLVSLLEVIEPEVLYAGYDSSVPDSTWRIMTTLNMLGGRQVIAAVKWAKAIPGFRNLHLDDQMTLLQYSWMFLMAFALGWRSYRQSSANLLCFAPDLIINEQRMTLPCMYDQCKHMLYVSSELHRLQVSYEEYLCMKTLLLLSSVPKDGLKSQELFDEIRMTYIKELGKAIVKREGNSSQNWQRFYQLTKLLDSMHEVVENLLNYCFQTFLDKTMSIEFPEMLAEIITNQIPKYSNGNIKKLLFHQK
Transcription factor Sp1 (Homo sapiens), sequence (P08047 whole entry, looked up): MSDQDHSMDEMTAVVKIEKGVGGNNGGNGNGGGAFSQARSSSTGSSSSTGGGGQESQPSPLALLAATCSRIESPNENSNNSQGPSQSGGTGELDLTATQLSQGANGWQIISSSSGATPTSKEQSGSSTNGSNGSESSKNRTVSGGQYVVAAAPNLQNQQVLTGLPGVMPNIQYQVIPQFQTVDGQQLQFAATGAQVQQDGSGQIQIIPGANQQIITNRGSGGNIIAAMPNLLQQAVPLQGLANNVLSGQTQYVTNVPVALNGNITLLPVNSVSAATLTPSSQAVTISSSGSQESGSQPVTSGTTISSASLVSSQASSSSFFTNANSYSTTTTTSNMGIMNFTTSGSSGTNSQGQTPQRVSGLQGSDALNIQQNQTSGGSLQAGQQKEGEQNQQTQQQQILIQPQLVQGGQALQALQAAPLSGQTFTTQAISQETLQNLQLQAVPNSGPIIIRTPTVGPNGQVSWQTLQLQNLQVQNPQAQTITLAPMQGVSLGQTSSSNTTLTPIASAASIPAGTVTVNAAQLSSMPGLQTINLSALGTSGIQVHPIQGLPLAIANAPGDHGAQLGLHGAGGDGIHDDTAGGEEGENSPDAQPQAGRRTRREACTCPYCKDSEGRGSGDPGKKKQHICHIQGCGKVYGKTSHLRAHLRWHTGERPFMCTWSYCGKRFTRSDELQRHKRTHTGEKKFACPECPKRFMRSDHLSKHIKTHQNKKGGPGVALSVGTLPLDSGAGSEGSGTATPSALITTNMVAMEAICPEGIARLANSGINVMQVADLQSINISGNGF
Signal transducer and activator of transcription 3 (Homo sapiens), sequence (P40763 whole entry, looked up): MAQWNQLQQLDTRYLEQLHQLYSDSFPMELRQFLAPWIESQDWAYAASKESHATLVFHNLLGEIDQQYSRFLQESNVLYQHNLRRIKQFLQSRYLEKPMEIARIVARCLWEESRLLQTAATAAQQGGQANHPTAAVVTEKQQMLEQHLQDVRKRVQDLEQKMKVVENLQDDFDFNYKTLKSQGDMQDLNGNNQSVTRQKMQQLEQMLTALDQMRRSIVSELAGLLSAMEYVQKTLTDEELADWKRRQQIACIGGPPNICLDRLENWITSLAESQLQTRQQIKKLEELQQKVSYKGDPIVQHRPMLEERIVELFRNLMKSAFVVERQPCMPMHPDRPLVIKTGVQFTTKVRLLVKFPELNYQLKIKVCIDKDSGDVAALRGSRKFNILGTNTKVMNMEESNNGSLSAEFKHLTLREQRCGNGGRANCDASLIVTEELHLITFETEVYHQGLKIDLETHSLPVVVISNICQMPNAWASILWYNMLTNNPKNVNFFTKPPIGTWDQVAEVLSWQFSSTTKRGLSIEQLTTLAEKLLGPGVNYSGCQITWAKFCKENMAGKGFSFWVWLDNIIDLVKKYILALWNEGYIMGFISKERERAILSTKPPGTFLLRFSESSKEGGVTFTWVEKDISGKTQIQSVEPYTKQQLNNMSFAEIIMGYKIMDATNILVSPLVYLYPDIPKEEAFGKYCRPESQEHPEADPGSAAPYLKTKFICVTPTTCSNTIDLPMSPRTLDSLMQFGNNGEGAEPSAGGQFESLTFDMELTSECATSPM
X-box-binding protein 1 (Homo sapiens), sequence (P17861 whole entry, looked up): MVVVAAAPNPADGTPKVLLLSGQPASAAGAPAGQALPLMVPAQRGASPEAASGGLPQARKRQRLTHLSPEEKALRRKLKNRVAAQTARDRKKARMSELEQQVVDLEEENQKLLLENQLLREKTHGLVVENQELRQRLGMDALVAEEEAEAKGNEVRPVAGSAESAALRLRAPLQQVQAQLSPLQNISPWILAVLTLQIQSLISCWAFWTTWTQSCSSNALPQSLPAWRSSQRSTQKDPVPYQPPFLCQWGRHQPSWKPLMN
Estrogen receptor (Homo sapiens), sequence (P03372 whole entry, looked up, the tested form may be a part): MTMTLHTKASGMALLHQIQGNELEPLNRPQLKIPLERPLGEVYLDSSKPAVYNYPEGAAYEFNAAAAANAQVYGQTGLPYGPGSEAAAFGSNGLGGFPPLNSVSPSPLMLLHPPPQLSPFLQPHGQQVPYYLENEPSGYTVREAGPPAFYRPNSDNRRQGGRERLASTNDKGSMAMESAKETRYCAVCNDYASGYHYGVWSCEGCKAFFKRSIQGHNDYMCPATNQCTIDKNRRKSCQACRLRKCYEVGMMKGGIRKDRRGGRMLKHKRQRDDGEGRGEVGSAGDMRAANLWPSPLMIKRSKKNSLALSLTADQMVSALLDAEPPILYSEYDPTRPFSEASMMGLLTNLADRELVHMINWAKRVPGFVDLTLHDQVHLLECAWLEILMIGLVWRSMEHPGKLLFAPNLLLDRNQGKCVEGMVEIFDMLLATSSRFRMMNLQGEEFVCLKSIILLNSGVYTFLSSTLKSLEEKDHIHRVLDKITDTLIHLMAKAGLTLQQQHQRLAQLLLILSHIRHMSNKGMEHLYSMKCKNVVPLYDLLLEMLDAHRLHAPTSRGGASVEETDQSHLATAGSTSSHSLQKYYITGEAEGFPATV
Steroid hormone receptor ERR1 (Homo sapiens), sequence (P11474 whole entry, looked up, the tested form may be a part): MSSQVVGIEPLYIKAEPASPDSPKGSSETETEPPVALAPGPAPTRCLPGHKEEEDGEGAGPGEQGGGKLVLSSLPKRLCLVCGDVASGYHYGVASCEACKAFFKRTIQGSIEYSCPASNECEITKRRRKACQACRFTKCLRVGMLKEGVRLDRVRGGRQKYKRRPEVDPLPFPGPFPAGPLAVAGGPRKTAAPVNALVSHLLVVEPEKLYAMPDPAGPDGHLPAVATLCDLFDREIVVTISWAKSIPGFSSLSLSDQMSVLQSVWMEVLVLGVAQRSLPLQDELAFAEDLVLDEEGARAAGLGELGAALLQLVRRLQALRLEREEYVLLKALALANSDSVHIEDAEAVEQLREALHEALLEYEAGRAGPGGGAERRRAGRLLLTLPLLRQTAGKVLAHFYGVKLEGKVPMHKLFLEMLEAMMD
Androgen receptor (Homo sapiens), sequence (P10275 whole entry, looked up, the tested form may be a part): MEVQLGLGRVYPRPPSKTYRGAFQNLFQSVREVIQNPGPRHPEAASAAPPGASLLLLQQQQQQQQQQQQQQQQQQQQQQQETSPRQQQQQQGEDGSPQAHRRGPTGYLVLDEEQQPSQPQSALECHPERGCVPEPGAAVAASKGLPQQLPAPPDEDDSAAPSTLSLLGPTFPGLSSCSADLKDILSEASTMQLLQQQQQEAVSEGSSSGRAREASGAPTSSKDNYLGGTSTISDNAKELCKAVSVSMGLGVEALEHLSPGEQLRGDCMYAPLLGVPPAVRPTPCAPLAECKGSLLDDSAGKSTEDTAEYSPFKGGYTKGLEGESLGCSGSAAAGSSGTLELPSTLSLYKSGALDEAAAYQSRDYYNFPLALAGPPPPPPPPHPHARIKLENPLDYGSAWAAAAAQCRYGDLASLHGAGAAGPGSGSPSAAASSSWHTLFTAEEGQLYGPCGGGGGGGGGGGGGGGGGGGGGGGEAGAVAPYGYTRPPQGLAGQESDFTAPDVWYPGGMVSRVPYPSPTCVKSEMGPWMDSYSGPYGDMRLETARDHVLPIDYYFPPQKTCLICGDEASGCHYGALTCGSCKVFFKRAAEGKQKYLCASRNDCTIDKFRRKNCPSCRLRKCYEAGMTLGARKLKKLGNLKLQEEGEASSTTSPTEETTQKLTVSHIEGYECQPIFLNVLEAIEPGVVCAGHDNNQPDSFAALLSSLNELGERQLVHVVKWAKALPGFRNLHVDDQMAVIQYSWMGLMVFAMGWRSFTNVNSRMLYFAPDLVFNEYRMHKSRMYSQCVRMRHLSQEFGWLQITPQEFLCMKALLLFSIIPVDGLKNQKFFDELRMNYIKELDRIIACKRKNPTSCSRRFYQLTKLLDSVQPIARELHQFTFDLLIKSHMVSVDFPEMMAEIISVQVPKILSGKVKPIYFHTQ

`CN(CCCC(O)c1cccnc1)N=O` (stereo not given): the outcome in [1], in assay [2], in assay [3], in assay [4], in assay [5] and in assay [6] was inactive. Moreover, the outcome in assay [7], in [8], in assay [9], in assay [10], in assay [11] and in assay [12] was inactive. Moreover, the result in [13] and in [14] was inactive.

Turning to `CCCCOC(=O)COC(=O)c1ccccc1C(=O)OCCCC`, the concentration at half-maximal activity (AC50) in assay [1] is 53.2 µM (active). The result in [2], in assay [3], in assay [4], in assay [5], in assay [6] and in assay [7] was inactive. For the same molecule, the outcome in assay [8], in assay [9], in assay [15], in [16], in [17] and in [11] was inactive. Moreover, the molecule was classed as inactive in [13], in assay [18] and in [19].

As for `Cc1cc(SCc2sc(-c3ccc(C(F)(F)F)c(F)c3)nc2C)ccc1OCC(=O)O`, the concentration at half-maximal activity (AC50) is 8.36 µM (active) in assay [1]; 23 µM (active) in assay [6]; 24.8 µM (active) in assay [7]; 15.5 µM (active) in assay [8]; 9.54 µM (active) in [10]; 25.2 µM (active) in assay [11]. Also, the half-maximal activity concentration (AC50) in assay [14] is 27.1 µM (active). The result in assay [2], in assay [3], in [4], in [5], in [9] and in [19] was inactive.

For `N#CCC#N`, the result in [1], in [2], in assay [3], in assay [4], in [5] and in [6] was inactive. Besides, the result in [7], in [8], in assay [9], in [10], in assay [11] and in assay [19] was inactive.

For `O=NN1CCCCCC1`, the call in assay [1], in [2], in assay [3], in [4], in assay [5] and in [6] was inactive. In addition, the call in assay [7], in assay [8], in [9], in [10], in [16] and in [11] was inactive. In addition, the call in [18], in assay [19] and in assay [14] was inactive.
